Results filed as inconclusive are left out. Where a call stands in place of a potency, no number is given. Calls of active or inactive are those of the source. The call rests on the fitted dose curve; in most records, active means well fitted inhibition curve with a large enough effect; inconclusive means small, poorly fitted or top-dose-only effect; inactive means flat fitted curve, though single readings scatter.
Potency means the concentration at half of the fitted maximal effect.

One test has as its system JCK. Kind of test: qHTS profiling for inhibitors of Plasmodium falciparum proliferation (AID 504749). Further: nearly all actives have a fitted effect of over 60% in size. To be noted: P. falciparum in erythrocytes, SYBR Green DNA, 72 h; series mostly up to 28.7 µM. The method in brief:
(§1)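 In a 72 h erythrocytic culture (37 C, humidified, 5% CO2) at 2.5% hematocrit and 0.3% starting parasitemia, compounds were tested; SYBR Green I in detergent lysis buffer stained parasite DNA overnight.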
For the molecule `COC(=O)C[C@](O)(CCCC(C)(C)O)C(=O)O[C@@H]1C(OC)=C[C@]23CCCN2CCc2cc4c(cc2[C@H]13)OCO4`, the Potency is 6.3 nM (active).
The same measure, in the same setting: in the case of `CC=CC1=C(C(=O)O)N2C(=O)[C@H](NC(=O)[C@H](N)c3ccc(O)cc3)[C@@H]2SC1` it was “inactive”; in that of `COc1cc(C(=O)NS(=O)(=O)c2ccccc2C)ccc1Cc1cn(C)c2ccc(NC(=O)OC3CCCC3)cc12`, “inactive”; in that of `C[C@H]1C[C@@H]2[C@@H]([C@@H](O)C[C@@]3(C)[C@H]2CC[C@]3(O)C(=O)CO)[C@@]2(C)C=CC(=O)C=C12`, “inactive”.
The same measure, in the same setting: under `O=c1[nH]c(=O)n(C2CCCO2)cc1F` (centres undefined) stands “inactive”; under `CC1(C)O[C@@H]2C[C@@H]3[C@H]4C[C@@H](F)C5=CC(=O)C=C[C@]5(C)[C@@]4(F)[C@@H](O)C[C@]3(C)[C@]2(C(=O)CO)O1`, “inactive”; under `Nc1ccn([C@@H]2CS[C@H](CO)O2)c(=O)n1`, “inactive”.
On the same count and under the same terms, under `CN1c2cc(O)c(N=NC(N)=O)cc2CC1S(=O)(=O)O` (centres undefined) stands “inactive”; under `CC[C@H]1CN2CCc3cc(OC)c(OC)cc3[C@H]2C[C@@H]1C[C@@H]1NCCc2cc(OC)c(OC)cc21`, 141 nM (active); under `CC(C)(C)NC(=O)[C@H]1CN(Cc2cccnc2)CCN1C[C@@H](O)C[C@@H](Cc1ccccc1)C(=O)N[C@H]1c2ccccc2C[C@H]1O`, “inactive”.
As to `O=C(O)CO.[NH2-].[NH2-].[Pt+2]`, the Potency result is “inactive”.
For the molecule `COC(=O)C1=C(C)NC(C)=C(C(=O)OCCN2CCN(C(c3ccccc3)c3ccccc3)CC2)C1c1cccc([N+](=O)[O-])c1` (centres undefined), the Potency is 12600 nM (active).
The same measure, in the same setting: under `CCC1=C[C@@H]2CN(C1)Cc1c([nH]c3ccccc13)[C@@](C(=O)OC)(c1cc3c(cc1OC)N(C)[C@@H]1[C@@](O)(C(=O)OC)[C@H](OC(C)=O)[C@]4(CC)C=CCN5CC[C@]31[C@@H]54)C2` stands 14100 nM (active).
Take `Nc1ccc(S(=O)(=O)Nc2ncccn2)cc1`: the Potency entry is “inactive”.

A further test concerns N140. The description is as above. Particulars: P. falciparum in erythrocytes, SYBR Green DNA, 72 h; series mostly up to 28.7 µM. The method in brief:
as §1
Take `COC(=O)C[C@](O)(CCCC(C)(C)O)C(=O)O[C@@H]1C(OC)=C[C@]23CCCN2CCc2cc4c(cc2[C@H]13)OCO4`: the Potency is 20 nM (active).
On the same count and under the same terms, in the case of `CC=CC1=C(C(=O)O)N2C(=O)[C@H](NC(=O)[C@H](N)c3ccc(O)cc3)[C@@H]2SC1` it was “inactive”; in that of `COc1cc(C(=O)NS(=O)(=O)c2ccccc2C)ccc1Cc1cn(C)c2ccc(NC(=O)OC3CCCC3)cc12`, “inactive”; in that of `C[C@H]1C[C@@H]2[C@@H]([C@@H](O)C[C@@]3(C)[C@H]2CC[C@]3(O)C(=O)CO)[C@@]2(C)C=CC(=O)C=C12`, “inactive”.
Same read-out and setting: in the case of `O=c1[nH]c(=O)n(C2CCCO2)cc1F` (centres undefined) it was “inactive”.
Still for that read-out and setting: in the case of `CC1(C)O[C@@H]2C[C@@H]3[C@H]4C[C@@H](F)C5=CC(=O)C=C[C@]5(C)[C@@]4(F)[C@@H](O)C[C@]3(C)[C@]2(C(=O)CO)O1` it was “inactive”; in that of `Nc1ccn([C@@H]2CS[C@H](CO)O2)c(=O)n1`, “inactive”; in that of `CN1c2cc(O)c(N=NC(N)=O)cc2CC1S(=O)(=O)O` (centres undefined), “inactive”.
Regarding `CC[C@H]1CN2CCc3cc(OC)c(OC)cc3[C@H]2C[C@@H]1C[C@@H]1NCCc2cc(OC)c(OC)cc21`, the Potency is 316 nM (active).
Still for that read-out and setting: under `Nc1ccn([C@@H]2O[C@H](CO)[C@H](O)C2(F)F)c(=O)n1` stands 1120 nM (active); under `O=C(O)CO.[NH2-].[NH2-].[Pt+2]`, “inactive”; under `COC(=O)C1=C(C)NC(C)=C(C(=O)OCCN2CCN(C(c3ccccc3)c3ccccc3)CC2)C1c1cccc([N+](=O)[O-])c1` (centres undefined), 1580 nM (active).
Regarding `COc1c(N2C[C@@H]3CCCN[C@H]3C2)c(F)cc2c(=O)c(C(=O)O)cn(C3CC3)c12`, the Potency result was “inactive”.
Still for that read-out and setting: under `CCC1=C[C@@H]2CN(C1)Cc1c([nH]c3ccccc13)[C@@](C(=O)OC)(c1cc3c(cc1OC)N(C)[C@@H]1[C@@](O)(C(=O)OC)[C@H](OC(C)=O)[C@]4(CC)C=CCN5CC[C@]31[C@@H]54)C2` stands 1410 nM (active).
For the molecule `Nc1ccc(S(=O)(=O)Nc2ncccn2)cc1`, the Potency result was “inactive”.

In a further test the test system is P93_24. The description is as above. Particulars: P. falciparum in erythrocytes, SYBR Green DNA, 72 h; series mostly up to 28.7 µM. In a few lines:
as §1
In the case of `COC(=O)C[C@](O)(CCCC(C)(C)O)C(=O)O[C@@H]1C(OC)=C[C@]23CCCN2CCc2cc4c(cc2[C@H]13)OCO4`, the Potency was 28.2 nM (active).
The same measure, in the same setting: in the case of `CC=CC1=C(C(=O)O)N2C(=O)[C@H](NC(=O)[C@H](N)c3ccc(O)cc3)[C@@H]2SC1` it was “inactive”; in that of `COc1cc(C(=O)NS(=O)(=O)c2ccccc2C)ccc1Cc1cn(C)c2ccc(NC(=O)OC3CCCC3)cc12`, “inactive”.
On the same count and under the same terms, in the case of `C[C@H]1C[C@@H]2[C@@H]([C@@H](O)C[C@@]3(C)[C@H]2CC[C@]3(O)C(=O)CO)[C@@]2(C)C=CC(=O)C=C12` it was “inactive”; in that of `O=c1[nH]c(=O)n(C2CCCO2)cc1F` (centres undefined), “inactive”.
Turning to `CC1(C)O[C@@H]2C[C@@H]3[C@H]4C[C@@H](F)C5=CC(=O)C=C[C@]5(C)[C@@]4(F)[C@@H](O)C[C@]3(C)[C@]2(C(=O)CO)O1`, the Potency result is “inactive”.
Regarding `Nc1ccn([C@@H]2CS[C@H](CO)O2)c(=O)n1`, the Potency result was “inactive”.
Regarding `CN1c2cc(O)c(N=NC(N)=O)cc2CC1S(=O)(=O)O` (centres undefined), the Potency result is “inactive”.
Still for that read-out and setting: under `CC[C@H]1CN2CCc3cc(OC)c(OC)cc3[C@H]2C[C@@H]1C[C@@H]1NCCc2cc(OC)c(OC)cc21` stands 282 nM (active); under `CC(C)(C)NC(=O)[C@H]1CN(Cc2cccnc2)CCN1C[C@@H](O)C[C@@H](Cc1ccccc1)C(=O)N[C@H]1c2ccccc2C[C@H]1O`, 14100 nM (active); under `Nc1ccn([C@@H]2O[C@H](CO)[C@H](O)C2(F)F)c(=O)n1`, 316 nM (active).
Still for that read-out and setting: under `O=C(O)CO.[NH2-].[NH2-].[Pt+2]` stands “inactive”; under `COC(=O)C1=C(C)NC(C)=C(C(=O)OCCN2CCN(C(c3ccccc3)c3ccccc3)CC2)C1c1cccc([N+](=O)[O-])c1` (centres undefined), 2820 nM (active); under `CCC1=C[C@@H]2CN(C1)Cc1c([nH]c3ccccc13)[C@@](C(=O)OC)(c1cc3c(cc1OC)N(C)[C@@H]1[C@@](O)(C(=O)OC)[C@H](OC(C)=O)[C@]4(CC)C=CCN5CC[C@]31[C@@H]54)C2`, 2240 nM (active).
Still for that read-out and setting: under `Nc1ccc(S(=O)(=O)Nc2ncccn2)cc1` stands “inactive”.

For the origin of these results see PubChem BioAssay (NCATS).
